# Measurements published in PubChem BioAssay (Tox21).
# Values joined by “and” are separate entries in the source; they are usually repeats but may differ in a detail not shown here. Equal entries are not always repeated. Records with an inconclusive call do not appear. A call without a number means that no potency is given here. A structure can be active in one record and inactive in another. Active and inactive are the calls of the source. Unless noted, the call rests on the fitted dose curve; in most records, active means well fitted curve in the direction sought with a large enough effect in the repeat runs; inconclusive means weak or mixed curves; inactive means no such curve, though single readings can be large; an effect the other way counts as inactive or inconclusive.
# What was measured:
# [1] = qHTS assay to test for compound auto fluorescence at 535 nm (green) in HEK293 cells (AID 720680)
# [2] = qHTS assay to test for compound auto fluorescence at 460 nm (blue) in HEK293 cell free culture (AID 720681)
# Summary of the method: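 Test compounds were pinned into cell-free culture medium (DMEM with 10% FBS) and fluorescence was read directly at Ex/Em 405/460 nm. Signals were expressed as fluorescence equivalents of triamterene, with DMSO vehicle as control.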
# [3] = qHTS assay to test for compound auto fluorescence at 535 nm (green) in HEK293 cell free culture (AID 720682)
# Summary of the method: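 Compounds were pin-transferred into cell-free DMEM with 10% FBS, and green fluorescence was read at excitation 485 nm and emission 535 nm. Intensities were expressed as fluorescein-equivalent values.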
# [4] = qHTS assay to test for compound auto fluorescence at 590 nm (red) in HEK293 cell free culture (AID 720683)
# Summary of the method: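 Tox21 10K library compounds were pinned into cell-free DMEM with 10% FBS and fluorescence was read at excitation 540 nm. Activity is expressed as Rose Bengal sodium equivalency.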
# [5] = qHTS assay to test for compound auto fluorescence at 590 nm (red) in HepG2 cell free culture (AID 720684)
# Summary of the method: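 Measured in medium alone (MEM containing 10% FBS) following pintool addition of compound; emission at 590 nm with 540 nm excitation, referenced to Rose Bengal sodium.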
# [6] = qHTS assay to test for compound auto fluorescence at 460 nm (blue) in HepG2 cell free culture (AID 720685)
# Summary of the method: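 Compound (23 nL) or DMSO pinned into cell-free MEM with 10% FBS; blue fluorescence read at 405/460 nm excitation/emission, expressed as auto-fluorescence equivalency to triamterene.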
# [7] = qHTS assay to test for compound auto fluorescence at 535 nm (green) in HepG2 cell free culture (AID 720686)
# [8] = qHTS assay to test for compound auto fluorescence at 460 nm (blue) in HepG2 cells (AID 720687)
# Summary of the method: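 Cells (2,000/well in MEM with 10% FBS) attached overnight at 37 C, then were exposed to compound or DMSO for 1 hr at 37 C, 5% CO2. Fluorescence read at Ex/Em 405/460 nm, expressed as triamterene-equivalent signal.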
# [9] = target: Glucocorticoid receptor (Homo sapiens) (UniProt P04150); test: qHTS assay to identify small molecule agonists of the glucocorticoid receptor (GR) signaling pathway (AID 720691; active means well fitted activation curve with a large enough effect in the signal ratio in the repeat runs, not every such curve was filed as active; the % refers to the signal ratio)
# Chain of Glucocorticoid receptor (Homo sapiens) (P04150 whole entry, looked up): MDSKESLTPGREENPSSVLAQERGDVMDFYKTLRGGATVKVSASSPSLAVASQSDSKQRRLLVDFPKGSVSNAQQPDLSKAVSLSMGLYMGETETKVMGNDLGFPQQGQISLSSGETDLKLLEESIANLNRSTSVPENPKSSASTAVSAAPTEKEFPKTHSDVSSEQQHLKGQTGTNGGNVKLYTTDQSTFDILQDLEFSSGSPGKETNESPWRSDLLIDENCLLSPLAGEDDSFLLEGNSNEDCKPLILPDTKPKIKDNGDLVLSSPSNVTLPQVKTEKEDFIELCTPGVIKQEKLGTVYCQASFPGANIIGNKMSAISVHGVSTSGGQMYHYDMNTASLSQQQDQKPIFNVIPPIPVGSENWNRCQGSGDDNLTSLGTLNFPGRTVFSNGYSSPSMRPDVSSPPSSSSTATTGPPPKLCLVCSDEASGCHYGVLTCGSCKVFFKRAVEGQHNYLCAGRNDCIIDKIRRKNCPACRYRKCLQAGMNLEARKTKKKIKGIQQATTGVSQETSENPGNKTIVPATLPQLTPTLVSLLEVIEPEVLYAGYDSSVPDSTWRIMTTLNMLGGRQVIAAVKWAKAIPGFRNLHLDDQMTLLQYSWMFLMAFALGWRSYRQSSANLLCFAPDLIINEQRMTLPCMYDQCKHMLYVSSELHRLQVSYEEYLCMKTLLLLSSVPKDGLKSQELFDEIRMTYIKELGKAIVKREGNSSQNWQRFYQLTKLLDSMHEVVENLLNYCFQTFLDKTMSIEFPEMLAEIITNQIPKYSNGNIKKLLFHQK
# Summary of the method: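 Fluorescence intensity from LiveBLAzer B/G FRET substrate (2 h, room temperature) reports beta-lactamase expression driven by the glucocorticoid response element in GR-bla HeLa cells after 18 h compound exposure at 37 C.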
# [10] = target: Glucocorticoid receptor (Homo sapiens) (UniProt P04150); test: qHTS assay to identify small molecule antagonists of the glucocorticoid receptor (GR) signaling pathway (AID 720692; active means well fitted inhibition curve with a large enough effect in the signal ratio in the repeat runs, not every such curve was filed as active; the % refers to the signal ratio)
# Summary of the method: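 HeLa GR-bla cells; cmpd + dex 5 nM final, 18 h 37 C; LiveBLAzer B/G FRET substrate 2 h RT; fluorescence intensity read. Antagonist mode, qHTS.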
# [11] = qHTS assay to identify small molecule antagonists of the glucocorticoid receptor (GR) signaling pathway - cell viability counter screen (AID 720693); further: nearly all actives have a fitted effect of over 55% in size
# [12] = qHTS assay for identifying genotoxic compounds that show differential cytotoxicity against isogenic chicken DT40 cell lines with known DNA damage response pathways - wild type cell line (AID 743012); further: nearly all actives have a fitted effect of over 60% in size; further: potency means the concentration at half of the fitted maximal effect
# Summary of the method: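 Wild type DT40, 300 cells/well, ~0.5 h settle at 37 C/5% CO2; compounds in DMSO added by pintool; 40 h at 37 C/5% CO2; CellTiter-Glo, 30 min RT; luminescence.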
# [13] = qHTS assay for identifying genotoxic compounds that show differential cytotoxicity against isogenic chicken DT40 cell lines with known DNA damage response pathways - Rev3 mutant cell line (AID 743014); further: nearly all actives have a fitted effect of over 55% in size; further: potency means the concentration at half of the fitted maximal effect
# [14] = qHTS assay for identifying genotoxic compounds that show differential cytotoxicity against isogenic chicken DT40 cell lines with known DNA damage response pathways - Rad54/Ku70 mutant cell line (AID 743015); further: nearly all actives have a fitted effect of over 60% in size; further: potency means the concentration at half of the fitted maximal effect
# [15] = qHTS assay to identify small molecule antagonists of the androgen receptor (AR) signaling pathway - cell viability counter screen (AID 743033; further: nearly all actives have a fitted effect of over 45% in size; further: potency means the concentration at half of the fitted maximal effect)
# [16] = qHTS assay to identify small molecule antagonists of the androgen receptor (AR) signaling pathway using the MDA cell line - cell viability counter screen (AID 743041; further: nearly all actives have a fitted effect of over 45% in size)
# Summary of the method: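 Viability counter screen run alongside the AR antagonist reporter: cells seeded 5 h before compound, R1881 added, 16 h incubation at 37C without CO2, fluorescent CellTiter-Fluor signal quantified.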
# [17] = target: Androgen receptor (Homo sapiens) (UniProt P10275); test: qHTS assay to identify small molecule antagonists of the androgen receptor (AR) signaling pathway (AID 743035; active means well fitted inhibition curve with a large enough effect in the signal ratio in the repeat runs, not every such curve was filed as active; the % refers to the signal ratio)
# Chain of Androgen receptor (Homo sapiens) (P10275 whole entry, looked up): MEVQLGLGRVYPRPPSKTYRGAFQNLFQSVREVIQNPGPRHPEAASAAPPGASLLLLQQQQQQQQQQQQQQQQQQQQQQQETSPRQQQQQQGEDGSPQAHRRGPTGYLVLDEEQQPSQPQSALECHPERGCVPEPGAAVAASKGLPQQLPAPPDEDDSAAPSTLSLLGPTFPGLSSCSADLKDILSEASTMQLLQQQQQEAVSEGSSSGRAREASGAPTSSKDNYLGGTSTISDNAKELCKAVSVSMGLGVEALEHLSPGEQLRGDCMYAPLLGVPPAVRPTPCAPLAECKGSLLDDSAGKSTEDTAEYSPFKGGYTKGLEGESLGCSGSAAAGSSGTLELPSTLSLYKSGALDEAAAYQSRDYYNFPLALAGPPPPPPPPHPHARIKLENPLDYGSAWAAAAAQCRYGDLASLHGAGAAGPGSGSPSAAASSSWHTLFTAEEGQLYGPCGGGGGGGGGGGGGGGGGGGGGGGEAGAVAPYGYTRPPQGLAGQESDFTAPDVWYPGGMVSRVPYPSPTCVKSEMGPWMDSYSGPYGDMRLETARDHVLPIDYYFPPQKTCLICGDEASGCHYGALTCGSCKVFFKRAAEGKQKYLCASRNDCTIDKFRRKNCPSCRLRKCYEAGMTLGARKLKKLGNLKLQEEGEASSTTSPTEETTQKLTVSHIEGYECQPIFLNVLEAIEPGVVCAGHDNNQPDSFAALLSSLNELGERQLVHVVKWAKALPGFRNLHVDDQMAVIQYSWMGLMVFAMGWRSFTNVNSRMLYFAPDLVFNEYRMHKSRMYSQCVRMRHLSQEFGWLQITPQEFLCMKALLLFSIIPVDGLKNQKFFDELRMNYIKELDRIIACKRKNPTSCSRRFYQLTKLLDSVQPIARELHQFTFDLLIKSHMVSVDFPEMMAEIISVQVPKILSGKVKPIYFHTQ
# Summary of the method: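 Fluorescence from a beta-lactamase FRET substrate (LiveBLAzer B/G, 2 h, room temperature) measured inhibition of R1881-stimulated signaling in GeneBLAzer AR-UAS-bla HEK293 cells exposed to compound for 16 h at 37C.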
# [18] = target: Androgen receptor (Homo sapiens) (UniProt P10275); test: qHTS assay to identify small molecule agonists of the androgen receptor (AR) signaling pathway (AID 743036; active means well fitted activation curve with a large enough effect in the signal ratio in the repeat runs, with a control signal flat, not every such curve was filed as active; the % refers to the signal ratio)
# Summary of the method: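 Activation was read as beta-lactamase FRET signal from LiveBLAzer B/G substrate, added for 2 h at room temperature. Before that, GeneBLAzer AR-UAS-bla GripTite (HEK293) cells had 16 h compound exposure at 37C.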
# [19] = target: Androgen receptor (Homo sapiens) (UniProt P10275); test: qHTS assay to identify small molecule agonists of the androgen receptor (AR) signaling pathway using the MDA cell line (AID 743040; further: nearly all actives have a fitted effect of over 20% in size)
# Summary of the method: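 Luminescence from ONE-Glo, read after 30 min at room temperature, reflects MMTV-driven luciferase in MDA-kb2 cells (AR- and GR-responsive). Treatment lasted 16 h at 37C, 0% CO2.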
# [20] = target: Androgen receptor (Homo sapiens) (UniProt P10275); test: qHTS assay to identify small molecule antagonists of the androgen receptor (AR) signaling pathway using the MDA cell line (AID 743042; further: nearly all actives have a fitted effect of over 55% in size)
# Summary of the method: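 MDA-kb2 cells (human breast carcinoma, stably carrying an MMTV-luciferase reporter responsive to AR and GR) were plated at 3,000 cells/well and preincubated 5 hr at 37C, then given compound plus R1881 agonist for 16 h. ONE-Glo luminescence was read.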
structure (smiles),measurement,setting,value
CCNP(=S)(OC)O/C(C)=C/C(=O)OC(C)C (stereo not drawn),outcome,[1],inactive
same,outcome,[2],inactive
same,outcome,[3],inactive
same,outcome,[4],inactive
same,outcome,[5],inactive
same,outcome,[6],inactive
same,outcome,[7],inactive
same,outcome,[8],inactive
same,Potency,[9],inactive
same,Potency,[10],inactive
same,Potency,[11],inactive
same,Potency,[12],61.1 µM (active)
same,Potency,[13],34.4 µM (active)
same,Potency,[14],54.5 µM (active)
same,Potency,[15],inactive
CN1COCN(Cc2cnc(Cl)s2)/C1=N\[N+](=O)[O-],outcome,[1],inactive
same,outcome,[2],inactive
same,outcome,[3],inactive
same,outcome,[4],inactive
same,outcome,[5],inactive
same,outcome,[6],inactive
same,outcome,[7],inactive
same,outcome,[8],inactive
same,Potency,[9],inactive
same,Potency,[10],inactive
same,Potency,[11],inactive
same,Potency,[12],inactive
same,Potency,[14],inactive
same,Potency,[16],inactive
O=C(NC(O)C(Cl)(Cl)Cl)NC(O)C(Cl)(Cl)Cl (stereo not drawn),outcome,[1],inactive
same,outcome,[2],inactive
same,outcome,[3],inactive
same,outcome,[4],inactive
same,outcome,[5],inactive
same,outcome,[6],inactive
same,outcome,[7],inactive
same,outcome,[8],inactive
same,Potency,[9],inactive
same,Potency,[10],inactive
same,Potency,[11],inactive
same,Potency,[12],inactive
same,Potency,[13],inactive
same,Potency,[14],inactive
same,Potency,[16],inactive
CC(C)[N+](C)(CCC(C(N)=O)(c1ccccc1)c1ccccc1)C(C)C,"fluorescence, % of fluorescein",[1],0.0067% [at 18.6 µM] (inactive)
same,"fluorescence, % of fluorescent control",[2],0.0496% [at 18.6 µM] (inactive)
same,activity change,[3],-0.0088% [at 18.6 µM] (inactive)
same,"fluorescence, % of fluorescent control",[4],0.0889% [at 18.6 µM] (inactive)
same,"fluorescence, % of Rose Bengal",[5],0.379% [at 18.6 µM] (inactive)
same,"fluorescence, % of fluorescent control",[6],-0.0402% [at 18.6 µM] (inactive)
same,"fluorescence, % of fluorescein control",[7],0.0122% [at 18.6 µM] (inactive)
same,"fluorescence, % of fluorescent control",[8],-0.0322% [at 18.6 µM] (inactive)
same,Potency,[9],inactive
same,Potency,[10],inactive
same,Potency,[11],inactive
same,Potency,[12],inactive
same,Potency,[13],inactive
same,Potency,[14],inactive
same,Potency,[16],inactive
CCN(CCO)CCO,outcome,[1],inactive
same,outcome,[2],inactive
same,outcome,[3],inactive
same,outcome,[4],inactive
same,outcome,[5],inactive
same,outcome,[6],inactive
same,outcome,[7],inactive
same,outcome,[8],inactive
same,Potency,[9],inactive
same,Potency,[10],inactive
same,Potency,[11],inactive
same,Potency,[12],inactive
same,Potency,[14],inactive
same,Potency,[15],inactive
same,Potency,[16],inactive
CC1N=C(N)OC1c1ccccc1 (stereo not drawn),outcome,[1],inactive
same,outcome,[2],inactive
same,outcome,[3],inactive
same,outcome,[4],inactive
same,outcome,[5],inactive
same,outcome,[6],inactive
same,outcome,[7],inactive
same,outcome,[8],inactive
same,Potency,[9],inactive
same,Potency,[10],inactive
same,Potency,[11],inactive
same,Potency,[12],inactive
same,Potency,[13],inactive
same,Potency,[14],inactive
same,Potency,[16],inactive
CCCN1CCC[C@@H]2Cc3[nH]ncc3C[C@H]21,outcome,[1],inactive
same,outcome,[2],inactive
same,outcome,[3],inactive
same,outcome,[4],inactive
same,outcome,[5],inactive
same,outcome,[6],inactive
same,outcome,[7],inactive
same,outcome,[8],inactive
same,Potency,[9],inactive
same,Potency,[10],inactive
same,Potency,[11],inactive
same,Potency,[12],inactive
same,Potency,[13],inactive
same,Potency,[14],inactive
same,Potency,[15],inactive
same,Potency,[16],inactive
Cn1c(CCCC(=O)O)nc2cc(N(CCCl)CCCl)ccc21,outcome,[1],inactive
same,outcome,[2],inactive
same,outcome,[3],inactive
same,outcome,[4],inactive
same,outcome,[5],inactive
same,outcome,[6],inactive
same,outcome,[7],inactive
same,outcome,[8],inactive
same,Potency,[9],inactive
same,Potency,[10],inactive
same,Potency,[11],inactive
same,Potency,[12],26.6 µM (active)
same,Potency,[13],3.35 µM (active)
same,Potency,[15],inactive
same,Potency,[16],inactive
O=C1CC(=O)NC(=O)N1,outcome,[1],inactive
same,outcome,[2],inactive
same,outcome,[3],inactive
same,outcome,[4],inactive
same,outcome,[5],inactive
same,outcome,[6],inactive
same,outcome,[7],inactive
same,outcome,[8],inactive
same,Potency,[9],inactive
same,Potency,[10],inactive
same,Potency,[11],inactive
same,Potency,[12],inactive
same,Potency,[13],inactive
same,Potency,[14],inactive
same,Potency,[15],inactive
same,Potency,[16],inactive
C=CCCC#N,outcome,[1],inactive
same,outcome,[2],inactive
same,outcome,[3],inactive
same,outcome,[4],inactive
same,outcome,[5],inactive
same,outcome,[6],inactive
same,outcome,[7],inactive
same,outcome,[8],inactive
same,Potency,[9],inactive
same,Potency,[11],inactive
same,Potency,[12],inactive
same,Potency,[13],inactive
same,Potency,[14],inactive
same,Potency,[15],inactive
CC(C)(C)c1cc(O)ccc1O,outcome,[1],inactive
same,outcome,[2],inactive
same,outcome,[3],inactive
same,outcome,[4],inactive
same,outcome,[5],inactive
same,outcome,[6],inactive
same,outcome,[7],inactive
same,outcome,[8],inactive
same,Potency,[9],inactive
same,Potency,[10],inactive
same,Potency,[12],4.22 µM (active) and 7.7 µM (active)
same,Potency,[14],6.68 µM (active) and 48.6 µM (active) and 12.2 µM (active)
same,Potency,[15],inactive and 26.8 µM (active)
same,Potency,[16],inactive
C=C(Cl)CCl,outcome,[1],inactive
same,outcome,[2],inactive
same,outcome,[3],inactive
same,outcome,[4],inactive
same,outcome,[5],inactive
same,outcome,[6],inactive
same,outcome,[7],inactive
same,outcome,[8],inactive
same,Potency,[9],inactive
same,Potency,[11],inactive
same,Potency,[12],inactive
same,Potency,[13],inactive
same,Potency,[14],inactive
same,Potency,[15],inactive
same,Potency,[16],inactive
CCN[C@H](C)Cc1cccc(C(F)(F)F)c1,outcome,[1],inactive
same,outcome,[2],inactive
same,outcome,[3],inactive
same,outcome,[4],inactive
same,outcome,[5],inactive
same,outcome,[6],inactive
same,outcome,[7],inactive
same,outcome,[8],inactive
same,Potency,[9],inactive
same,Potency,[11],inactive
same,Potency,[12],60.9 µM (active)
same,Potency,[13],30.5 µM (active)
same,Potency,[14],54.3 µM (active)
same,Potency,[15],inactive
same,Potency,[16],inactive
CCCC(C)(COC(N)=O)COC(N)=O,outcome,[1],inactive
same,outcome,[2],inactive
same,outcome,[3],inactive
same,outcome,[4],inactive
same,outcome,[5],inactive
same,outcome,[6],inactive
same,outcome,[7],inactive
same,outcome,[8],inactive
same,Potency,[9],inactive
same,Potency,[11],inactive
same,Potency,[12],inactive
same,Potency,[13],inactive
same,Potency,[14],inactive
same,Potency,[15],inactive
same,Potency,[16],inactive
Cc1ccc(Cl)c(O)c1,outcome,[1],inactive
same,outcome,[2],inactive
same,outcome,[3],inactive
same,outcome,[4],inactive
same,outcome,[5],inactive
same,outcome,[6],inactive
same,outcome,[7],inactive
same,outcome,[8],inactive
same,Potency,[9],inactive
same,Potency,[11],inactive
same,Potency,[12],inactive
same,Potency,[13],inactive
same,Potency,[14],inactive
same,Potency,[15],inactive
same,Potency,[16],inactive
C[C@H](N)C(=O)c1ccccc1,outcome,[1],inactive
same,outcome,[2],inactive
same,outcome,[3],inactive
same,outcome,[4],inactive
same,outcome,[5],inactive
same,outcome,[6],inactive
same,outcome,[7],inactive
same,outcome,[8],inactive
same,Potency,[9],inactive
same,Potency,[11],inactive
same,Potency,[12],inactive
same,Potency,[13],inactive
same,Potency,[14],inactive
same,Potency,[15],inactive
same,Potency,[17],inactive
same,outcome,[18],inactive
same,outcome,[19],inactive
same,Potency,[16],inactive
same,Potency,[20],inactive
